# Results from PubChem BioAssay AID1159580 (chemical genetic matrix, 2015).
# About 2,000 (36%) of roughly 5,500 compounds were called active. About 18% were inconclusive and are not listed. Some of the results follow. A number with no mark means an inactive call. Rule as the data show it: active = normalized growth mostly below about 0.91 (no sharp cut-off); inconclusive = no clear call, values can overlap the other calls; inactive = mostly above about 0.92.
# Test: chemical genetic growth profiling, strain panel (AID 1159580);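 also: tested at 20 µM; growth read once vehicle control cultures reached saturation at 30 °C; 1 = growth at the plate median or of vehicle wells; lower values mean less growth of the strain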
# Details: S. cerevisiae deletion strains, growth OD
# [1] = locus YAR019C, strain CDC15, active compounds read low
# [2] = locus YBL105C, strain PKC1, active compounds read low
# [3] = locus YBR135W, strain CKS1, active compounds read low
# [4] = locus YBR136W, strain MEC1, active compounds read low
# [5] = locus YBR160W, strain CDC28, active compounds read low
# [6] = locus YDL017W, strain CDC7, active compounds read low
# [7] = locus YDL028C, strain MPS1, active compounds read low
# [8] = locus YDL101C, strain DUN1, active compounds read low
# [9] = locus YDL108W, strain KIN28, active compounds read low
# [10] = locus YDL132W, strain cdc53, active compounds read low
# [11] = locus YDL214C, strain PRR2, active compounds read low
# [12] = locus YDR052C, strain DBF4, active compounds read low
# [13] = locus YDR054C, strain cdc34, active compounds read low
# [14] = locus YDR226W, strain ADK1, active compounds read low
# [15] = locus YDR477W, strain SNF1, active compounds read low
# [16] = locus YER123W, strain YCK3, active compounds read low
# [17] = locus YER133W, strain GLC7, active compounds read low
# [18] = locus YFL009W, strain cdc4, active compounds read low
# [19] = locus YFL029C, strain CAK1, active compounds read low
# [20] = locus YFR003C, strain YPI1, active compounds read low
# [21] = locus YFR019W, strain FAB1, active compounds read low
# [22] = locus YFR028C, strain CDC14, active compounds read low
# [23] = locus YGR040W, strain KSS1, active compounds read low
# [24] = locus YGR052W, strain FMP48, active compounds read low
# [25] = locus YGR092W, strain DBF2, active compounds read low
# [26] = locus YHR030C, strain SLT2, active compounds read low
# [27] = locus YHR079C, strain IRE1, active compounds read low
# [28] = locus YHR082C, strain KSP1, active compounds read low
# [29] = locus YHR205W, strain SCH9, active compounds read low
# [30] = locus YIL147C, strain SLN1, active compounds read low
# [31] = locus YJL095W, strain BCK1, active compounds read low
# [32] = locus YJL128C, strain PBS2, active compounds read low
# [33] = locus YJL157C, strain FAR1, active compounds read low
# [34] = locus YJR016C, strain ILV3, active compounds read low
# [35] = locus YJR066W, strain TOR1 (second series), active compounds read low
# [36] = locus YJR066W, strain TOR1, active compounds read low
# [37] = locus YKL048C, strain ELM1, active compounds read low
# [38] = locus YKL067W, strain YNK1, active compounds read low
# [39] = locus YKL101W, strain HSL1, active compounds read low
# [40] = locus YKL193C, strain SDS22, active compounds read low
# [41] = locus YKL203C, strain TOR2, active compounds read low
# [42] = locus YLR113W, strain HOG1, active compounds read low
# [43] = locus YLR133W, strain CKI1, active compounds read low
# [44] = locus YLR403W, strain SFP1, active compounds read low
# [45] = locus YML070W, strain DAK1, active compounds read low
# [46] = locus YMR001C, strain CDC5, active compounds read low
# [47] = locus YMR205C, strain PFK2 (second series), active compounds read low
# [48] = locus YMR277W, strain FCP1, active compounds read low
# [49] = locus YNL006W, strain LST8, active compounds read low
# [50] = locus YNL020C, strain ARK1, active compounds read low
# [51] = locus YNL161W, strain CBK1, active compounds read low
# [52] = locus YNL183C, strain NPR1, active compounds read low
# [53] = locus YNL207W, strain RIO2, active compounds read low
# [54] = locus YNL222W, strain SSU72, active compounds read low
# [55] = locus YNL307C, strain MCK1 (second series), active compounds read low
# [56] = locus YOL078W, strain AVO1, active compounds read low
# [57] = locus YOL136C, strain PFK27, active compounds read low
# [58] = locus YOR061W, strain CKA2, active compounds read low
# [59] = locus YOR119C, strain RIO1, active compounds read low
# [60] = locus YOR231W, strain MKK1, active compounds read low
# [61] = locus YOR329C, strain SCD5, active compounds read low
# [62] = locus YPL031C, strain PHO85, active compounds read low
# [63] = locus YPL153C, strain RAD53, active compounds read low
# [64] = locus YPL204W, strain HRR25, active compounds read low
# [65] = locus YPL209C, strain IPL1, active compounds read low
# [66] = locus YPL256C, strain CLN2, active compounds read low
# [67] = locus YPR025C, strain CCL1, active compounds read low
# [68] = locus YPR106W, strain ISR1, active compounds read low
# [69] = locus YPR111W, strain DBF20, active compounds read low
# [70] = strain NNK1, active compounds read low
# [71] = strain TSCII, active compounds read low
structure (smiles),measurement,setting,value
O=C(NCCSCc1cccc(C(F)(F)F)c1)Nc1cccc(C(F)(F)F)c1,normalized growth,[1],0.999
same,normalized growth,[2],1
same,normalized growth,[3],0.994
same,normalized growth,[4],0.998
same,normalized growth,[5],0.997
same,normalized growth,[6],1
same,normalized growth,[7],0.996
same,normalized growth,[8],1.01
same,normalized growth,[9],0.999
same,normalized growth,[10],0.99
same,normalized growth,[11],1.01
same,normalized growth,[12],1.01
same,normalized growth,[13],0.995
same,normalized growth,[14],1
same,normalized growth,[15],1.01
same,normalized growth,[16],1.02
same,normalized growth,[17],1.02
same,normalized growth,[18],0.992
same,normalized growth,[19],0.991
same,normalized growth,[20],1
same,normalized growth,[21],1
same,normalized growth,[22],0.997
same,normalized growth,[23],1
same,normalized growth,[24],1.18
same,normalized growth,[25],1
same,normalized growth,[26],1.15
same,normalized growth,[27],1.11
same,normalized growth,[28],1.18
same,normalized growth,[29],0.989
same,normalized growth,[30],1
same,normalized growth,[31],1.17
same,normalized growth,[32],0.954
same,normalized growth,[33],1.01
same,normalized growth,[34],1.01
same,normalized growth,[35],0.993
same,normalized growth,[36],1.21
same,normalized growth,[37],0.983
same,normalized growth,[38],1.01
same,normalized growth,[39],0.997
same,normalized growth,[40],1
same,normalized growth,[41],1.09
same,normalized growth,[42],1.07
same,normalized growth,[43],0.997
same,normalized growth,[44],0.999
same,normalized growth,[45],1.01
same,normalized growth,[46],0.996
same,normalized growth,[47],1.01
same,normalized growth,[48],0.999
same,normalized growth,[49],1
same,normalized growth,[50],0.988
same,normalized growth,[51],1
same,normalized growth,[52],1.15
same,normalized growth,[53],1.01
same,normalized growth,[54],0.998
same,normalized growth,[55],0.997
same,normalized growth,[56],0.995
same,normalized growth,[57],0.992
same,normalized growth,[58],0.986
same,normalized growth,[59],1.04
same,normalized growth,[60],1.1
same,normalized growth,[61],1
same,normalized growth,[62],1.01
same,normalized growth,[63],1.02
same,normalized growth,[64],1.01
same,normalized growth,[65],0.997
same,normalized growth,[66],1.11
same,normalized growth,[67],0.999
same,normalized growth,[68],0.992
same,normalized growth,[69],0.986
same,normalized growth,[70],0.994
same,normalized growth,[71],0.995
O=C(NCCSCc1cccc(C(F)(F)F)c1)c1ccc(Cl)cc1,normalized growth,[1],0.968
same,normalized growth,[2],0.965
same,normalized growth,[3],0.953
same,normalized growth,[4],0.979
same,normalized growth,[5],0.964
same,normalized growth,[6],0.971
same,normalized growth,[7],0.947
same,normalized growth,[8],0.975
same,normalized growth,[9],0.961
same,normalized growth,[10],0.96
same,normalized growth,[11],0.891
same,normalized growth,[12],0.982
same,normalized growth,[13],0.955
same,normalized growth,[14],0.973
same,normalized growth,[15],0.894
same,normalized growth,[16],0.851
same,normalized growth,[17],0.916
same,normalized growth,[18],0.961
same,normalized growth,[19],0.965
same,normalized growth,[20],0.964
same,normalized growth,[21],0.964
same,normalized growth,[22],0.965
same,normalized growth,[23],0.905
same,normalized growth,[24],0.826
same,normalized growth,[25],0.733
same,normalized growth,[26],0.614 (active)
same,normalized growth,[27],0.72
same,normalized growth,[28],0.871
same,normalized growth,[29],0.738
same,normalized growth,[30],0.97
same,normalized growth,[31],0.743
same,normalized growth,[32],0.887
same,normalized growth,[33],0.918
same,normalized growth,[34],0.959
same,normalized growth,[35],0.897
same,normalized growth,[36],0.769
same,normalized growth,[37],0.963
same,normalized growth,[38],0.864
same,normalized growth,[39],0.917
same,normalized growth,[40],0.962
same,normalized growth,[41],0.988
same,normalized growth,[42],0.736 (active)
same,normalized growth,[43],0.902
same,normalized growth,[44],0.896
same,normalized growth,[45],0.903
same,normalized growth,[46],0.963
same,normalized growth,[47],0.885
same,normalized growth,[48],0.951
same,normalized growth,[49],0.967
same,normalized growth,[50],0.896
same,normalized growth,[51],0.973
same,normalized growth,[52],0.819
same,normalized growth,[53],0.969
same,normalized growth,[54],0.965
same,normalized growth,[55],0.86
same,normalized growth,[56],0.963
same,normalized growth,[57],0.896
same,normalized growth,[58],0.849
same,normalized growth,[59],0.916
same,normalized growth,[60],0.764
same,normalized growth,[61],0.965
same,normalized growth,[62],0.892
same,normalized growth,[63],0.892
same,normalized growth,[64],0.886
same,normalized growth,[65],0.968
same,normalized growth,[66],0.797 (active)
same,normalized growth,[67],0.957
same,normalized growth,[68],0.947
same,normalized growth,[69],0.93
same,normalized growth,[70],0.954
same,normalized growth,[71],0.959
